Rows were chosen to be rich in hits. Some 7.3% of all compounds tested hit in one or more screens of this group.
NPC1 promoter act: qHTS Assay for NPC1 Promoter Activators; Huh7 NPC1 promoter luciferase reporter, 24 h; Potency, µM (top dose mostly 9.22 µM), for the others: at the top dose activation, most hits filed as activators; hit rate 2.4% among 320,000; AID 485313, 2010; note: % of control where 0% means no effect; nearly all actives have a fitted effect of over 60% in size
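Readout is luciferase luminescence, reflecting NPC1 promoter activation in stably transfected Huh7 cells after 24 h compound exposure at 37 °C in reduced-serum medium with 10% FBS.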
ELG1 genotoxic: qHTS screen for small molecules that induce genotoxicity in human embryonic kidney (HEK293T) cells expressing luciferase-tagged ELG1; HEK293T ELG1-luciferase reporter, luminescence, 16 h; Potency, µM (doses to about 46 µM), inactives show at the highest dose activity change, positive = activation, most hits filed as activators; hit rate 1.3% among 330,000; note: % of control where 0% means no effect; nearly all actives have a fitted effect of over 60% in size
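Reporter readout depends on ELG1 protein level, which increases with genetic stress. After 16 hr compound exposure at 37 °C, luciferase activity was quantified using ONE-Glo.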
FLuc counter: qHTS profiling assay for firefly luciferase inhibitor/activator using purifed enzyme and Km concentrations of substrates (counterscreen for miR-21 project) | Luciferin 4-monooxygenase (Photinus pyralis), P08659 | purified FLuc, Km substrates, luminescence inhibition | Potency, µM (doses to about 57.5 µM), inactives show at the highest dose activity change, negative = inhibition, actives largely listed as inhibitors | hit rate 6.9% among 360,000;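 note: plate controls were vehicle for no effect and reference inhibitor for full effect; nearly all actives have a fitted effect of over 55% in size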
Target sequence (P08659 whole entry, looked up): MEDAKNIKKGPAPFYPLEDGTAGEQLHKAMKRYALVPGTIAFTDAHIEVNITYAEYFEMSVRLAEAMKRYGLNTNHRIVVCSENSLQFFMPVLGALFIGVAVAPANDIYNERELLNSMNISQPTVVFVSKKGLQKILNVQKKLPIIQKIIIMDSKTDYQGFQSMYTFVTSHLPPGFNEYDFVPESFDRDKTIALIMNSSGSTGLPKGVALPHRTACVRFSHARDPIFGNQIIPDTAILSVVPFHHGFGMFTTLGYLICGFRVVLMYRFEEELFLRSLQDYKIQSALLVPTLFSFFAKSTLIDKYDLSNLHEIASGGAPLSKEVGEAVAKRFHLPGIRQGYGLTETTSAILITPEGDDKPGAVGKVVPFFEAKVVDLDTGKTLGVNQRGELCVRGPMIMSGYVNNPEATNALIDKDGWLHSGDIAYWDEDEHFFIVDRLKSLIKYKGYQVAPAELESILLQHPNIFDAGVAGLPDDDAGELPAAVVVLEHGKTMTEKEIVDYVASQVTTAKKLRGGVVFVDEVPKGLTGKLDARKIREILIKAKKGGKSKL
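Purified P. pyralis luciferase, 10 nM final, with Km-level 10 uM D-luciferin and 10 uM ATP in 50 mM Tris acetate pH 7.5, 10 mM Mg acetate, 0.01% Tween-20, 0.05% BSA; 6-point qHTS titration about 60 µM downward; luminescence read.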
Rab9 prom act: qHTS Assay for Rab9 Promoter Activators | Huh7 Rab9 promoter-luciferase reporter, luminescence, 24 h | Potency, µM (highest dose often 9.22 µM), for inactives: at the top dose activation, negative = inhibition, hits mostly activators | hit rate 2.8% among 320,000 | AID 485297, 2010; note: % of control where 0% means no effect; nearly all actives have a fitted effect of over 60% in size
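Cell-based reporter: Huh7 stable for Rab9 promoter-driven luciferase, plated in reduced-serum medium with 10% FBS at 1500 cells/well, compound-treated 24 h at 37 °C, luminescence read after 10 min reagent.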
SMN2 splice up: qHTS Assay for Enhancers of SMN2 Splice Variant Expression; HEK293 SMN2-luciferase splicing reporter, luminescence, 30-36 h; Potency, µM (doses to about 46.1 µM), for inactives: top-dose activity change, positive = activation, usual class: activators; hit rate 2.8% among 210,000; note: % of control where 0% means no effect; nearly all actives have a fitted effect of over 55% in size
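HEK293 cells carry an SMN2 […]–luciferase reporter in which exon 7 inclusion puts luciferase in frame. Cells were plated 10-12 h before compound addition, then incubated 30-36 h at 37C. ONE-Glo luminescence was read; sodium butyrate at 4.5 mM final served as control.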
KinaseGlo FLuc: Counterscreen for Luciferase (Kinase-Glo TM) Inhibition; Kinase-Glo luciferase, ATP luminescence, 8 min; hit rate 0.28% among 200,000; AID 1379, 2008; Potency, µM (highest dose often 38.3 µM), without a hit: top-dose activity change, negative = inhibition, usual class: inhibitors; note: % is set by controls: 0 for no effect and ±100 for the full control effect; nearly all actives have a fitted effect of over 60% in size
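Substrate mix (final 50 mM imidazole pH 7.2, 50 mM KCl, 7 mM MgCl2, 10 uM ATP, 0.01% Tween 20, 0.05% BSA) plus pin-tool compound, then Kinase-Glo detection mix; 8 min ambient, luminescence read.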
* marks the source's active call; other numbers are inactive results; ? = inconclusive; · = not tested or not shown. Calls come from the whole dose curve; as a rule, active = well fitted curve in the direction sought with a large enough effect; inconclusive = small, poorly fitted or top-dose-only effect, or another doubt; inactive = no such curve, though single readings can be large; an effect the other way counts as inactive or inconclusive. Potency is the fitted concentration of half-maximal effect.

SMILES | NPC1 promoter act | ELG1 genotoxic | FLuc counter | Rab9 prom act | SMN2 splice up | KinaseGlo FLuc
Cc1ccc(NC2=C(N3CCOCC3)C(=O)c3ccccc3C2=O)cc1 | 11% | 6.5µM* | 9.5µM* | -1% | -43% | ?
Cc1ccccc1CSc1nc2cccnc2n1Cc1ccc(C(=O)NC2CC2)cc1 | · | · | 6µM* | · | · | ·
Cc1noc(C)c1S(=O)(=O)NCCCN1CCN(Cc2ccccc2)CC1 | 3% | -2% | 0% | -3% | -12% | 17%
O=C(Nc1ccc(N2CCCCC2)cc1)c1cncc(Br)c1 | 3.5µM* | 4% | 6µM* | ? | ? | -8%
CC(=O)c1cccc(NC(=O)Nc2cccs2)c1 | 15% | -20% | 19µM* | 10% | 15% | -3%
COc1ccc(-c2cc(C(=O)c3c(N)n(C)c(=O)n(C)c3=O)c3ccccc3n2)cc1OC | 9% | ? | 9.5µM* | 24% | · | -10%
COc1cccc2cc(-c3ccnc(N)n3)oc12 | 23% | ? | ? | ? | · | ?
O=C(c1cc2ccccc2oc1=O)N(c1ccccc1)C1C=CS(=O)(=O)C1 (stereo not drawn) | 9% | 2% | 0% | 2% | -2% | -4%
COc1ccc(CNC(=O)C/C(C)=N/NC(=O)Cc2ccc(OC)cc2)cc1 | 0% | -1% | 3% | 1% | 1% | 3%
Cc1ccc(NCCC(=O)c2cccs2)cc1C | 9% | ? | 3.4µM* | ? | ? | -2%
C=CCNS(=O)(=O)c1ccc(OCC(=O)OCC)cc1 | -2% | -7% | -1% | -2% | ? | 3%
COc1cccc(OC)c1C(=O)Nc1nc2ccc(S(C)(=O)=O)cc2s1 | -4% | 3% | 1% | 3% | -1% | -3%
COc1ccc(-c2nc(Cn3c(SCc4ccc(C)cc4)nc4ccncc43)c(C)o2)cc1OC | 14% | 0% | 1.7µM* | ? | 16% | -11%
Cc1ccc(C)c(N(CC(=O)NCCSCc2ccco2)S(C)(=O)=O)c1 | -1% | 0% | 4% | -5% | 14% | -2%
O=C(CSc1nnc(Nc2ccccc2)s1)NC1CCCC1 | · | -1% | · | · | · | ·
Cc1nn(C)c(C)c1/C=C/C(=O)c1ccccc1 | ? | 16µM* | 19µM* | 3.5µM* | -36% | -5%
COc1ccc(Nc2nc(N)nc(SCc3nnc(C)s3)n2)cc1 | 26% | ? | 24µM* | ? | ? | 1%
CC(C)n1cc(/C=C/c2cc[n+](C)cc2)c2ccccc21 | -29% | -11% | 0% | -37% | · | ·
O=C(Nc1nc2ccccc2s1)c1cccc(N2C(=O)CCC2=O)c1 | -5% | -7% | -1% | 4% | · | ·
O=c1c2[nH]c3ccc(F)cc3c2ncn1C1CCCCC1 | ? | 14% | -11% | 4µM* | 7% | -2%
CCOc1ccc(CNC(=O)CCCN2C(=O)C(c3ccccc3)Oc3cccnc32)cc1 (stereo not drawn) | 2% | -4% | 1% | 1% | · | ·
CCOC(=O)C1=C(C)NC(=O)NC1c1ccc(F)cc1 (stereo not drawn) | -1% | -2% | 0% | -2% | -12% | 3%
CCOc1ccc(/C=N/NC2=NCCCCC2)cc1 | 9% | 3% | -9% | 24% | 21% | 1%
Cc1cc(/C=C(\C#N)c2nc3ccccc3[nH]2)c(C)n1C | 3.5µM* | ? | 0.95µM* | 2.2µM* | 11µM* | -15%
Cc1cc(Br)ccc1NS(=O)(=O)c1c(C)[nH]c(=O)[nH]c1=O | -3% | 1% | 2% | -3% | · | ·
SMILES | NPC1 promoter act | ELG1 genotoxic | FLuc counter | Rab9 prom act | SMN2 splice up | KinaseGlo FLuc
CCOC(=O)c1c(NC(=O)c2c(C)noc2C)sc2c1CCCCC2 | 0% | -2% | -1% | -4% | 0% | 0%
C/C(N)=C(/C#N)C(=O)CSc1nc2cc(Cl)ccc2s1 | 17% | -2% | ? | 28% | 0% | 3%
CC(c1nnc(SCC(=O)Nc2ccc3[nH]c(=O)[nH]c3c2)n1Cc1ccccc1)N(C)C (stereo not drawn) | 1% | -1% | 0% | 0% | 2% | -6%
COc1ccc2c(c1)CCc1cc(C(=O)N3CCN(c4ccc(N5CCOCC5)nn4)CC3)sc1-2 | -5% | -29% | ? | -4% | -53% | 1%
O=C(CSc1nnc(COc2ccccc2)o1)NCCc1ccccc1 | -3% | 1% | 0% | 5% | 8% | 0%
NNC(=O)c1ccc(COc2ccc(Br)cc2)o1 | 12% | -3% | -8% | 1% | · | ·
COc1cc(C2CC(=O)N3CN(c4ccccc4C)CSC3=C2C#N)cc(OC)c1OC (stereo not drawn) | -3% | -2% | ? | -1% | 7% | -1%
COc1cc(OC)cc(C(=O)Nc2ccc(-n3cnnn3)c(C)c2)c1 | ? | ? | 15µM* | ? | 23% | 14µM*
Cc1[nH]c2ccccc2c1C(=O)CSC(=S)N1CCOCC1 | 21% | 10% | 21µM* | ? | · | ·
Cc1cccc(C(=O)n2c(=S)nc3ccccn32)c1 | 0.56µM* | ? | 0.48µM* | 0.45µM* | 4.5µM* | 14µM*
Cc1ccc(C(=O)Nc2nnc(C)s2)o1 | 13% | 4% | -3% | 15% | 0% | 16%
Cc1cc(C)cc(Oc2ccc(N)cc2)c1 | 1% | 22% | -8% | -1% | 13µM* | 1%
CC1CCN(c2nc3ccc(C(=O)NCc4ccc(Cl)cc4)cc3s2)CC1 | · | · | 11µM* | · | -57% | ·
C[C@H](CO)N1C[C@H](C)[C@@H](CN(C)S(C)(=O)=O)Oc2c(NC(=O)C3CCCCC3)cccc2C1=O | · | -1% | · | · | · | ·
CN(c1ccc(C(=O)Nc2ccccc2Sc2ccccc2)cc1)S(C)(=O)=O | -7% | -4% | -6% | -3% | -10% | 0%
CCCc1cc(=O)[nH]c(SCc2cc(C(=O)OC)c(C)o2)n1 | 1% | 2% | -1% | -2% | -3% | 2%
Cc1ccc(-n2c(C)cc(/C=N/NC(=O)CC3(C)OCCO3)c2C)cc1 | -1% | 1% | 24µM* | -1% | -50% | 0%
CC1(C)CCC(=O)N2CC[C@H]3C[C@H](OC(=O)Nc4ccc5c(c4)OCO5)C[C@@H]1[C@H]32 | 4µM* | -5% | 15µM* | ? | · | ·
COc1ccc(NC(=O)Nc2cccs2)cc1OC | 18% | ? | 21µM* | 20% | -7% | -5%
C/C(CC(=O)NCc1ccco1)=N\NC(=O)COc1ccc(Cl)cc1Cl | -7% | -1% | -16% | -3% | · | -1%
Cc1ccc(OCC(=O)N2CCCCCCC2)cc1C | 17% | 10% | ? | ? | · | ·
CN1N=C(C(=O)N2CCc3c([nH]c4ccccc34)C2c2ccccc2Cl)CCC1=O (stereo not drawn) | 14% | ? | 15µM* | 5µM* | · | 1%
COc1ccc(/C=C/c2nnc(NC(=O)c3ccco3)s2)cc1 | -8% | 7% | 2.7µM* | -2% | · | ·
